What all share (conditions): mRNA level, 48 h; actives raise or lower the signal
Read-out in test [1]: Early growth response protein 1 (EGR1) transcription factor, EGR1 (gene 1958)
Put plainly: LTEA_HepaRG_EGR1: Life Technologies and Expression Analysis (LTEA) Assay for Early growth response protein 1 (EGR1) transcription factor using HepaRG (AID 2283490). The procedure, abridged:
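Differentiated HepaRG cells in serum-free induction medium exposed 48 hours, duplicate, to 8 half-log concentrations up to 100 uM in 0.5% DMSO. EGR1 mRNA measured by TaqMan qRT-PCR, normalized to ACTB, GAPDH, POLR2A; bidirectional fit versus DMSO.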

Read-out in test [2]: Ezrin (EZR), EZR (gene 7430)
Nature of the test: LTEA_HepaRG_EZR: Life Technologies and Expression Analysis (LTEA) Assay for Ezrin (EZR) using HepaRG (AID 2283491). The procedure, abridged: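 Differentiated human HepaRG cells, 48 h after plating, were exposed in serum-free induction medium for 48 hours to eight half-log concentrations up to 100 uM in 0.5% DMSO. EZR mRNA was measured by TaqMan qRT-PCR, normalized to ACTB, GAPDH and POLR2A, and fitted bidirectionally against DMSO.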

Read-out in test [3]: Cytochrome P450 3A7 (Homo sapiens) (UniProt P24462)
Put plainly: LTEA_HepaRG_CYP3A7: Life Technologies and Expression Analysis (LTEA) Assay for CYP3A7 using HepaRG (AID 2283492). The procedure, abridged: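 CYP3A7 transcript measured by qRT-PCR (ACTB, GAPDH, POLR2A normalization) after 48 h chemical exposure of HepaRG cells in duplicate. Eight half-log concentrations, maximum 100 uM, 0.5% DMSO vehicle; bidirectional curve fitting against DMSO baseline.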

Read-out in a further test: CYP3A5 (gene 1577)
Put plainly: LTEA_HepaRG_CYP3A5: Life Technologies and Expression Analysis (LTEA) Assay for CYP3A5 using HepaRG (AID 2283493). The procedure, abridged: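 HepaRG cells, plated 48 h then in serum-free induction medium, dosed in duplicate for 48 h with eight half-log concentrations up to 100 uM in 0.5% DMSO. Gene mRNA by Fluidigm TaqMan qRT-PCR, normalized to ACTB, GAPDH, POLR2A.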

Read-out in test [4]: Fatty Acid-Binding Protein 1 (FABP1), FABP1 (gene 2168)
Nature of the test: LTEA_HepaRG_FABP1: Life Technologies and Expression Analysis (LTEA) Assay for Fatty Acid-Binding Protein 1 (FABP1) using HepaRG (AID 2283494). In outline: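 Differentiated human HepaRG cells exposed 48 h in serum-free induction medium to eight half-log concentrations up to 100 uM (0.5% DMSO), duplicate. FABP1 mRNA by qRT-PCR, normalised to ACTB, GAPDH, POLR2A; bidirectional fitting against DMSO.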

Read-out in test [5]: Cytochrome P450 4A22 (Homo sapiens) (UniProt Q5TCH4)
Put plainly: LTEA_HepaRG_CYP4A22: Life Technologies and Expression Analysis (LTEA) Assay for Cytochrome P450 4A22 (CYP4A22) using HepaRG (AID 2283495). In outline:
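Gene expression measured by qRT-PCR against three housekeeping genes (ACTB, GAPDH, POLR2A), with gain or loss fitted relative to 0.5% DMSO vehicle. HepaRG cultures received 48 h chemical treatment, top concentration 100 uM, half-log steps, duplicate wells.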

Read-out in test [6]: Glutamate-cysteine ligase catalytic (GCLC), GCLC (gene 2729)
Nature of the test: LTEA_HepaRG_GCLC: Life Technologies and Expression Analysis (LTEA) Assay for Glutamate-cysteine ligase catalytic (GCLC) using HepaRG (AID 2283498). The procedure, abridged: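 Differentiated HepaRG cells exposed 48 h in serum-free induction medium, eight-point half-log series topping at 100 uM in 0.5% DMSO, duplicates. GCLC mRNA by qRT-PCR normalized to ACTB, GAPDH and POLR2A, fitted bidirectionally versus DMSO.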

Read-out in test [7]: growth arrest and DNA damage 45 (GADD45G), GADD45G (gene 10912)
Put plainly: LTEA_HepaRG_GADD45G: Life Technologies and Expression Analysis (LTEA) Assay for growth arrest and DNA damage 45 (GADD45G) using HepaRG (AID 2283499). The procedure, abridged:
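GADD45G transcript level by qRT-PCR (housekeeping-normalized: ACTB, GAPDH, POLR2A) after 48 h chemical treatment of a single HepaRG lot in serum-free induction medium; eight-point half-log series up to 100 uM in 0.5% DMSO, duplicates, up- or down-regulation scored.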

Read-out in test [8]: Glutamate-cysteine ligase regulatory (GCLM), GCLM (gene 2730)
Put plainly: LTEA_HepaRG_GCLM: Life Technologies and Expression Analysis (LTEA) Assay for Glutamate-cysteine ligase regulatory (GCLM) using HepaRG (AID 2283500). In outline:
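Differentiated HepaRG cells exposed 48 h in serum-free induction medium to eight half-log concentrations up to 100 uM (0.5% DMSO). GCLM mRNA by TaqMan qRT-PCR, normalized to ACTB, GAPDH and POLR2A; bidirectional fit versus DMSO.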

Read-out in test [9]: Heat shock 70 kDa protein 1 (HSPA1A), gene 3303
Put plainly: LTEA_HepaRG_HSPA1A: Life Technologies and Expression Analysis (LTEA) Assay for Heat shock 70 kDa protein 1 (HSPA1A) using HepaRG (AID 2283502). The procedure, abridged:
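Human HepaRG cells in serum-free induction medium were exposed in duplicate for 48 h to 8 half-log concentrations, highest 100 uM, in 0.5% DMSO. HSPA1A mRNA read by TaqMan qRT-PCR, normalized to ACTB, GAPDH, POLR2A, fitted bidirectionally against DMSO.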

Read-out in test [10]: Hypoxia-inducible factor 1-alpha (Homo sapiens) (UniProt Q16665)
Put plainly: LTEA_HepaRG_HIF1A: Life Technologies and Expression Analysis (LTEA) Assay for Hypoxia-inducible factor 1 (HIF1A) Trancription factor using HepaRG (AID 2283503). In outline:
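Differentiated HepaRG cells in serum-free induction medium exposed 48 h, in duplicate, to 8-point half-log series from 100 uM in 0.5% DMSO. HIF1A mRNA measured by TaqMan qRT-PCR, normalized to ACTB/GAPDH/POLR2A, fitted bidirectionally versus DMSO.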

Read-out in test [11]: 3-Hydroxy-3-Methylglutaryl-CoA Synthase 2 (HMGCS2), HMGCS2 (gene 3158)
Nature of the test: LTEA_HepaRG_HMGCS2: Life Technologies and Expression Analysis (LTEA) Assay for 3-Hydroxy-3-Methylglutaryl-CoA Synthase 2 (HMGCS2) using HepaRG (AID 2283504). In outline:
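Readout is HMGCS2 transcript by qRT-PCR, housekeeping-normalised (ACTB/GAPDH/POLR2A) and fitted bidirectionally against 0.5% DMSO. Differentiated HepaRG cells received chemicals 48 h, duplicate wells, eight half-log concentrations topping at 100 uM.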

Read-out in test [12]: Insulin Like Growth Factor 1 (IGF1), IGF1 (gene 3479)
Nature of the test: LTEA_HepaRG_IGF1: Life Technologies and Expression Analysis (LTEA) Assay for Insulin Like Growth Factor 1 (IGF1) using HepaRG (AID 2283506). In outline: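 Differentiated HepaRG cells in serum-free induction medium, exposed 48 h in duplicate to 8 half-log concentrations up to 100 uM in 0.5% DMSO. IGF1 mRNA by Fluidigm qRT-PCR, normalised to ACTB, GAPDH and POLR2A.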

Read-out in test [13]: Intercellular Adhesion Molecule 1 (ICAM1), ICAM1 (gene 3383)
Nature of the test: LTEA_HepaRG_ICAM1: Life Technologies and Expression Analysis (LTEA) Assay for Intercellular Adhesion Molecule 1 (ICAM1) using HepaRG (AID 2283507). The procedure, abridged: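 ICAM1 transcript levels measured by qRT-PCR, normalized to three housekeeping genes (ACTB, GAPDH, POLR2A), after 48 h chemical exposure of HepaRG cells. Duplicate eight-point half-log series from 100 uM in 0.5% DMSO; gain or loss fitted against vehicle.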

Read-out in test [14]: Insulin-like growth factor-binding protein 1 (IGFBP1), IGFBP1 (gene 3484)
Nature of the test: LTEA_HepaRG_IGFBP1: Life Technologies and Expression Analysis (LTEA) Assay for Insulin-like growth factor-binding protein 1 (IGFBP1) using HepaRG (AID 2283508). In outline: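 Read-out is qRT-PCR transcript level normalized to three housekeeping genes, fitted in both directions against 0.5% DMSO. Differentiated HepaRG cells received eight half-log concentrations (top 100 uM) in duplicate for 48 h in serum-free induction medium.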

Read-out in test [15]: Interleukin 6 (IL6), IL6 (gene 3569)
Nature of the test: LTEA_HepaRG_IL6: Life Technologies and Expression Analysis (LTEA) Assay for Interleukin 6 (IL6) using HepaRG (AID 2283509). In outline: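 HepaRG cells exposed in duplicate for 48 h to eight half-log concentrations, top 100 uM, in 0.5% DMSO serum-free induction medium. mRNA measured by qRT-PCR, normalized to ACTB, GAPDH and POLR2A. Bidirectional fit versus DMSO.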

Read-out in test [16]: Glutathione S-transferase M3 (GSTM3), GSTM3 (gene 2947)
Nature of the test: LTEA_HepaRG_GSTM3: Life Technologies and Expression Analysis (LTEA) Assay for Glutathione S-transferase M3 (GSTM3) using HepaRG (AID 2283501). In outline: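 GSTM3 transcript levels came from Fluidigm TaqMan qRT-PCR normalized to three housekeeping genes, fitted in both directions against DMSO. HepaRG cultures received chemicals for 48 h in serum-free induction medium (0.5% DMSO), 8 half-log concentrations up to 100 uM, duplicate.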

Read-out in another test: HGF (gene 3082)
Nature of the test: LTEA_HepaRG_HGF: Life Technologies and Expression Analysis (LTEA) Assay for Hepatocyte Growth Facto (HGF) using HepaRG (AID 2283505). The procedure, abridged:
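HGF transcript was quantified by TaqMan qRT-PCR against three housekeeping genes after 48 h treatment of HepaRG cells. Exposure ran in duplicate over eight half-log steps topping at 100 uM in 0.5% DMSO vehicle.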

Read-out in test [17]: Glutathione S-Transferase (GSTA2), GSTA2 (gene 2939)
Nature of the test: LTEA_HepaRG_GSTA2: Life Technologies and Expression Analysis (LTEA) Assay for Glutathione S-Transferase (GSTA2) using HepaRG (AID 2283497). In outline: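 Differentiated human HepaRG cells were exposed in duplicate for 48 h in serum-free induction medium, 8 points from 100 uM top in half-log steps, 0.5% DMSO. GSTA2 mRNA was measured by TaqMan qRT-PCR, normalized to ACTB, GAPDH and POLR2A; bidirectional fit versus DMSO.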

Activity calls are given as the source filed them. Rule for the calls: active = hit-call score of the fitted dose curve at least 0.9, where 1 is the maximum; inactive = score below 0.9.

Cytochrome P450 3A7 (Homo sapiens), sequence (P24462 whole entry, looked up): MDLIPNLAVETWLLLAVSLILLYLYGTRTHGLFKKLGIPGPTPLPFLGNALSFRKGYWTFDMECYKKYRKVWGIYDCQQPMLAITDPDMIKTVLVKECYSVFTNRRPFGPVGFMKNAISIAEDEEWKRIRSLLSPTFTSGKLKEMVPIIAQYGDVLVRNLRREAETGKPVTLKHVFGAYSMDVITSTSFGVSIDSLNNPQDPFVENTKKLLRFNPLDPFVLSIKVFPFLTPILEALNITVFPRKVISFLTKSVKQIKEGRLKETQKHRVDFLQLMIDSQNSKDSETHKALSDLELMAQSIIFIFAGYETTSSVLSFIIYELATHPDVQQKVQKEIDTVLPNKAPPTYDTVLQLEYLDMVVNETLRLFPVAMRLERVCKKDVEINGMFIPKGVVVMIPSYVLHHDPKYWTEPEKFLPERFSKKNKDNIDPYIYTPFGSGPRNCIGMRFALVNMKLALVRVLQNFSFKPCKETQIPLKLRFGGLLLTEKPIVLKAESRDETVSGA
Hypoxia-inducible factor 1-alpha (Homo sapiens), sequence (Q16665 whole entry, looked up): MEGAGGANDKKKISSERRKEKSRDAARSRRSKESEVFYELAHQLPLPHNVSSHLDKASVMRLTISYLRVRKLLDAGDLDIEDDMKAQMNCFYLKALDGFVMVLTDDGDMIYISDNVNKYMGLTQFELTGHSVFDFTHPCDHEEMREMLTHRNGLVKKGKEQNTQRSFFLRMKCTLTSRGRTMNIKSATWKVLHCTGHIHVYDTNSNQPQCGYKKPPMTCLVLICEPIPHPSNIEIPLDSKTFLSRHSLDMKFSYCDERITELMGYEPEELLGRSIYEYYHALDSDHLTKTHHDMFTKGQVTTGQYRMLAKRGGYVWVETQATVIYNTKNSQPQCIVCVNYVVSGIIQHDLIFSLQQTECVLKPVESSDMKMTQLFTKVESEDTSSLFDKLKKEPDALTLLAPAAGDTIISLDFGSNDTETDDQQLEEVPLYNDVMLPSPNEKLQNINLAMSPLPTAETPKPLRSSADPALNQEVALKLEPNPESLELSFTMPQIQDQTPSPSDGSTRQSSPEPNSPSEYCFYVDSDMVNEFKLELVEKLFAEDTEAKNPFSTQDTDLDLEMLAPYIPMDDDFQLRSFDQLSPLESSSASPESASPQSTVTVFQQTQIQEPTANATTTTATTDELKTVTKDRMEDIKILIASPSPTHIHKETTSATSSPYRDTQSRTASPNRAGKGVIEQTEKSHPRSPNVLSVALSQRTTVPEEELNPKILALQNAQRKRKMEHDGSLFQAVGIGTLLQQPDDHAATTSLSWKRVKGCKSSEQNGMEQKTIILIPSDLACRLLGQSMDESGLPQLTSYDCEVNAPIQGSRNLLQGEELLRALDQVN

For `CC[C@H](NC(=O)c1cc(F)ccc1NS(=O)(=O)c1cccc2cccnc12)c1ccccc1`, the call (in [1]; in test [2]; in test [3]; with CYP3A5 (gene 1577); in test [7]; in test [8]) was inactive. Moreover, the call in test [10], in test [13], in test [14] and in [15] was inactive. Further, the AC50 in test [4] was 32.3 µM (active); in test [5] it was 22.8 µM (active); in [6], 47.8 µM (active); in [9], 12.2 µM (active); in test [11], 37.6 µM (active); in test [12], 12.4 µM (active).
Take `CN(C[C@@H](CC[N+]12CCC(C3CCCCC3)(CC1)CC2)c1ccc(Cl)c(Cl)c1)C(=O)c1cc(C(F)(F)F)cc(C(F)(F)F)c1`: the AC50 was 54.4 µM (active) in test [1]; 28.6 µM (active) in [3]; 68.8 µM (active) with CYP3A5 (gene 1577); 12.5 µM (active) in test [4]; 22.4 µM (active) in [5]; 60.9 µM (active) in [6]. For the same molecule, the AC50 in test [8] was 91.2 µM (active); in [16], 15.8 µM (active); in test [9] it was 71.9 µM (active); in test [10], 50 µM (active); in [11], 67.4 µM (active); in the test with HGF (gene 3082), 20 µM (active). The AC50 in test [12] is 24.1 µM (active); in test [13] it was 12.2 µM (active); in test [14], 13.9 µM (active); in [15] it was 75.6 µM (active). For the same molecule, the call in [2] and in test [7] was inactive.
As to `CCCCOC(=O)c1ccc(O)cc1`, the call (in test [2]; in [3]; with CYP3A5 (gene 1577); in test [4]; in [5]; in test [17]) was inactive. The call in test [6], in [7], in [8], in [16], in test [9] and in test [11] was inactive. In addition, the call (with HGF (gene 3082); in test [12]; in test [13]; in [14]; in [15]) was inactive.
